Screening data deposited in PubChem by National Center for Advancing Translational Sciences (NCATS).
3T3 cytotox – cytotoxic compounds in NIH 3T3 cells. NIH 3T3 viability, CellTiter-Glo ATP luminescence, 48-72 h. Potency, µM (highest dose often 96.7 µM), for inactives: at the top dose activity change, negative = cytotoxicity, usual class: inhibitors. 94,000 compounds, 4.3% hits. AID 1345082; also: nearly all actives have a fitted effect of over 55% in size
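NIH 3T3 cells at 400 cells/well received 23 nL of compound by pintool and were incubated 48 or 72 h at 37 °C. Viability was read as ATP-coupled CellTiter-Glo luminescence.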
hNpr1 antagonist – antagonists of human natriuretic peptide receptor Npr1 | AID 1347048 | 76,000 compounds, 1.6% hits | P16066 | HEK293 hNpr1 GloSensor cGMP, ANP-stimulated luminescence | Potency, µM (highest dose often 46.3 µM), for the others: at the highest dose activity change, negative = inhibition, most hits filed as inhibitors; calls by dose curve; also: nearly all actives have a fitted effect of over 60% in size
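Compound pre-incubated 30 min at room temperature on GloSensor-loaded HEK293 cells stably carrying hNpr1 and the pGS-40F cGMP biosensor. Stimulation uses hNppA at 0.1 nM final; luminescence is taken at baseline and 20 min post-agonist.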
GPT2 inh – blocks human glutamate pyruvate transaminase 2; Potency, µM (highest dose often 57.7 µM), for the others: at the top dose activity change, negative = inhibition, actives largely listed as inhibitors; Recombinant GPT2, coupled pyruvate oxidase/HRP Amplex Red fluorescence; Q8TD30; 100,000 compounds, 0.25% hits; also: nearly all actives have a fitted effect of over 60% in size
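Fluorescence of coupled pyruvate oxidase/HRP/Amplex Red system (50uM Amplex, 30 min, dark) reports pyruvate formed by GPT2. Enzyme reaction: 10ng/uL GPT2, 2mM L-alanine, 250uM a-KG, 30 min room temperature, pH 7.5; 50uM AOA control.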
FLuc inh – blocks purified firefly luciferase enzyme activity; purified P. pyralis luciferase, luminescence, biochemical; Potency, µM (titrated, usually from 115 µM), actives largely listed as inhibitors; 76,000 compounds, 2.5% hits; also: nearly all actives have a fitted effect of over 65% in size
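FLuc 10nM, D-luciferin 10uM, ATP 10uM, Mg acetate 10mM, Tris acetate pH 7.5, Tween/BSA; cpd qHTS; enzyme added last; CCD luminescence.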
HEK cytotox – kills HEK 293 cells | HEK 293 viability, ATP luminescence (CellTiter-Glo), 48-72 h | 94,000 compounds, 6.6% hits | Potency, µM (doses to about 115 µM), without a hit: at the top dose activity change, negative = cytotoxicity, most hits filed as inhibitors | AID 1345083; also: nearly all actives have a fitted effect of over 60% in size
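CellTiter-Glo luminescence (cellular ATP) was read after 48 or 72 hr of compound exposure at 37 degree Celsius. Cells were HEK 293 plated at 250 cells/well.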
Active calls of the source: *; i = inactive; ? = inconclusive; / = no result shown; ! = not confirmed by another sample; [ ] = another dose, or the depositor's remark. Only some compounds are listed: those with a hit (about 10% of all), similar ones and a draw of the others. Unless noted, calls follow the shape of the dose curve; as a rule, active = well fitted curve in the direction sought with a large enough effect; inconclusive = small, poorly fitted or top-dose-only effect, or another doubt; inactive = no such curve, though single readings can be large; an effect the other way counts as inactive or inconclusive. % is scaled to controls: 0 for no effect and ±100 for the full control effect; potency is read from the fitted curve at half-maximal effect.

SMILES	3T3 cytotox	hNpr1 antagonist	GPT2 inh	FLuc inh	HEK cytotox
CC(C)CNC(=O)N1CCCC(c2nc(CCOc3ccc(F)cc3)no2)C1 (centres undefined)	?	-20%	i	i	40µM*
OC(c1cccc(C(F)(F)F)c1)c1nc(Nc2ccncc2)n[nH]1 (centres undefined)	-66%[138 µM]	-12%[70.6 µM]	1%[88.5 µM]	i	?
Cc1ccccc1-n1nc(C)c(CCC(=O)N(C)C(C)C)c1Oc1ccccc1F	?	-19%	-14%	i	45µM*
c1cncc(-c2cc(-c3ccc4cn[nH]c4c3)cn3cncc23)c1	?	-12%[70.6 µM]	-18%[88.5 µM]	?	?
c1ccc(-c2noc(-c3cncnc3N3CCN(c4ccccc4)CC3)n2)cc1	?	-21%	1%	?	45µM*
C=CCNC(=O)c1coc(COc2ccc3c(c2)C(c2cccc(F)c2)N(C(=O)C2CC2)CC3)n1 (centres undefined)	?	-17%	-6%	i	?
COc1ccc2nc(CO[C@H]3CN(Cc4ccc(OC)nc4)C[C@H]3F)[nH]c2c1	-17%[138 µM]	-1%[70.6 µM]	-8%[88.5 µM]	i	-20%[172 µM]
CC(C)NC(=O)c1nc(-c2cccc(C(F)(F)F)c2)c2ccccn12	89µM*	13%	1%[88.5 µM]	i	79µM*
O=C1CCN(Cc2ccccc2)CCCC(c2nc(-c3cnccn3)no2)CCN1 (centres undefined)	-23%	0%	4%	i	-15%
O=C(Nc1ccc(Cl)cc1)N1CCN(C(=O)c2cccc(-c3ccccn3)c2)CC1	?	/	i	/	?
Cc1cc(C)cc(-c2ccc(CN3CCCC3C(=O)Nc3ccccc3F)cc2)c1 (centres undefined)	-37%	/	0%	/	?
COc1ccc(-c2cc3c(nc2-c2ccccc2)nc(C(=O)NCCN(C)C)n3C)cn1	79µM*	3%[70.6 µM]	-2%[88.5 µM]	i	?
Cc1nc2cccnc2n1CC1CCCN(S(=O)(=O)c2cccc(F)c2)C1 (centres undefined)	?	-18%	i	i	35µM*
COc1cccc(CN2C[C@@H](CO)[C@H](NC(=O)c3ccccc3)C2)c1	?	-10%	i	i	35µM*
CCC(=O)N1CCN(C2CCN(Cc3ccccn3)C2=O)CC1 (centres undefined)	-7%	2%	0%	i	?
Cc1ccc(N2CCC3(CCCN3Cc3ccc4nsnc4c3)CC2)nn1	-1%	4%	i	i	?
FC(F)(F)c1cccc(Nc2cnc3ccc(N4CCOCC4)nn23)c1	?	?	?	i	89µM*
CN(C)c1ccc(CN2CCOC[C@H]2c2ncc(-c3cccc(Cl)c3)[nH]2)cc1	?	-30%[70.6 µM]	?	i	112µM*
COc1ccccc1Nc1ccnc(N2CCC(NC(=O)Cc3ccc(F)cc3)CC2)n1	?	/	-16%	/	45µM*
Cn1ncc2c(C(=O)NCc3cccc(C(F)(F)F)c3)cc(-c3cccnc3)nc21	?	/	-7%	/	?
COc1ccc(OC)c(S(=O)(=O)N2CCCCCCNC(=O)[C@@H]3CCCC[C@@H]32)c1	-24%	-4%	-21%	i	-11%
Cc1ccc(CN2CCN(C(=O)CCC3CCN(C(=O)c4ccccc4)CC3)CC2)cc1	-24%	?	i	i	?
Cc1cc(C)cc(NC(=O)Cn2c(-c3cccc(Cl)c3)nc(C)c(CCO)c2=O)c1	-12%	5%	i	i	?
Cc1ccc(C(=O)CCc2nc(C3CC(=O)N(C4CCCCC4)C3)no2)cc1 (centres undefined)	?	-18%	i	i	40µM*
COc1ccc([C@H]2C[C@@H](O)[C@@H](O)[C@@H]2NCc2ccc(Cl)cc2)cc1	?	-21%[70.6 µM]	?	i	100µM*
SMILES	3T3 cytotox	hNpr1 antagonist	GPT2 inh	FLuc inh	HEK cytotox
Cc1ccc(-c2ccccc2CN2CCC(C(=O)NCCc3ccccc3)CC2)cc1Cl	25µM*	/	2%	/	40µM*!
COC(=O)CCNC(=O)C1c2ccccc2C(=O)N(C2CCCC2)C12CCCCC2 (centres undefined)	?	-1%	i	i	?
COc1ccc(-c2cc(N3CCCC(NC(=O)c4ccc(Br)o4)C3)n[nH]2)cc1 (centres undefined)	?	-21%	?	32µM*	?
COc1ccc(CC(=O)NC2CCN(C(=O)c3ccc(-c4ccccc4OC)cc3)CC2)cc1	40µM*	/	i	/	?
COc1ccc(-c2nc(C(C)C)nc3c2CCN(C(=O)c2ccc(C(F)(F)F)cc2)CC3)cc1	28µM*	-15%	-12%	i	32µM*
Cc1csc(NC(=O)c2nc3c(o2)CCN(Cc2ccc4[nH]ccc4c2)CC3)n1	?	-17%[70.6 µM]	i	35µM*	100µM*
Cc1ccc(Nc2ccnc(N3CCCC3C(=O)NCCCc3ccccc3)n2)cc1 (centres undefined)	?	/	i	/	40µM*
COCc1ccc2c(c1)c(OC(C)(C)C(=O)Nc1ccc(OC)cc1)nn2Cc1cccnc1	?	5%	-5%	i	-6%
COc1cccc(C(=O)N2CC(Oc3cccc(-c4nc(-c5ccccc5)no4)c3)C2)c1	?	-4%	i	?	?
Cc1ccc(-c2cc(C(=O)N3CCC(c4nc(C5CCOCC5)no4)C3)c3ccccc3n2)cc1C (centres undefined)	?	?	-4%	0.32µM*	11µM*
CN1CCC(N2CC[C@H](c3nnc(-c4ccccc4F)o3)C2)CC1	-26%[174 µM]	2%[70.6 µM]	-10%[88.5 µM]	?	-23%[172 µM]
COc1ccc(C(=O)NC(C(=O)NCC(C)C)C2CCN(C(=O)c3cccs3)CC2)cc1 (centres undefined)	-12%	-1%	i	i	-22%
O=C(Nc1ccc(Cl)cc1)N1CCC2(C1)C(=O)N(CCc1ccccc1)c1ccccc12 (centres undefined)	?	-11%	2%	i	32µM*!
Cc1ccc(C(=O)NC[C@@H]2CC[C@H]3C[C@@H]2C3(C)C)cc1	?	6%[70.6 µM]	i	i	?
CN(C)c1nc2c(c(=O)[nH]1)CCN(Cc1cc(F)c(F)cc1F)CC2	-3%	-11%	-7%	i	2%
CC(C)n1c(CNC(=O)CC[C@H]2NC(=O)c3ccccc3NC2=O)nc2ccccc21	?	3%	i	i	?
COc1ccc(C(=O)N2CCC(c3noc(COc4ccc(F)cc4)n3)CC2)cn1	?	?	-8%	i	?
COc1ccc(Nc2nc(-c3c(C)noc3C)cc3cc(CN(C)C)oc23)cn1	79µM*	-1%[70.6 µM]	i	i	79µM*
COc1ccc(Nc2ccnc(N3CCC(N[S+](=O)([O-])c4c(C)noc4C)CC3)n2)cc1	40µM*	/	-2%	/	45µM*
O=C(Nc1ccc2c(c1)CCC2)C1CCN(C(=O)c2ncn3c2COC(c2ccc(F)cc2)C3)CC1 (centres undefined)	i	1%	i	28µM*	7%
COc1cccc(-c2cc(C(=O)NCc3cccc(Cl)c3)c3cnn(C)c3n2)c1	22µM*	/	/	/	?
